Data on eight molecules can be found in PubChem BioAssay (NCI).

This is part of a sample that, as a whole, favours compounds with a hit. Of some 83,000 tested, about 20% had one in any assay.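 Interpretation: 100, growth as untreated; towards 0, rising growth inhibition; 0, no net growth; 0 to -100, cell death. Compounds scoring below 10 were considered active.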 Unmarked numbers belong to inactive results. Calls of active or inactive are those of the source.

Holding throughout (test): NCI-60 one-dose screen, 48 h (100 = growth as untreated, 0 = no growth, -100 = all killed)
Holding throughout (conditions): 10 µM unless noted

The subject of assay [1] is NCI-H23 lung.
Assay [2] has as its system NCI-H226 lung.
In assay [3] the test system is NCI-H322M lung.
In assay [4] the test system is HOP-62 NSCLC.
In assay [5] the test system is NCI-H460 lung.
Assay [6] deals with HOP-92 NSCLC.
Assay [7] relates to NCI-H522 lung.
Assay [8] has as its system A549/ATCC NSCLC.
Assay [9] deals with 786-0 renal.
Assay [10] relates to COLO 205 colon.
The test system of assay [11] is DU-145 prostate.
Assay [12] relates to K-562 leukemia.
For assay [13], the system named is MALME-3M melanoma.
In assay [14] the test system is MDA-MB-231 breast.
In assay [15] the test system is RXF 393 renal.
In assay [16] the test system is SF-268 CNS.
Assay [17] has as its system SF-295 CNS.
Assay [18] relates to SF-539 CNS.
The test system of assay [19] is UACC-257 melanoma.
For assay [20], the system named is M14 melanoma.

For `CS(=O)(=O)c1ccc(/C(=N/NC(N)=S)c2ccc(F)cc2)cc1`, the growth in assay [1] was 97.9%; in assay [2], 107%; in [3] it was 104%; in [4] it was 105%; in assay [5], 102%; in assay [6] it was 112%. Besides, the growth is 99.6% in [7]; 108% in assay [8]; 102% in [9]; 116% in assay [10]; 108% in assay [11]; 85.1% in [12]. Besides, the growth was 104% in [13]; 107% in assay [14]; 85.1% in assay [15]; 98.8% in assay [16]; 106% in assay [17]; 102% in assay [18]. The growth in assay [19] was 102%; in assay [20], 104%.

For the molecule `COc1cc(C(=O)c2c(-c3ccccc3)oc3ccccc23)cc(OC)c1O`, the growth in assay [1] is 43.2%; in assay [2], 52.8%; in assay [3] it was 53.4%; in assay [4], 38.2%; in [5], 13.9%; in [6], 55.4%. Moreover, the growth is 40.2% in assay [7]; 47.3% in assay [8]; 35.6% in assay [9]; 123% in [10]; 26% in assay [11]; 17.4% in [12]. For the same molecule, the growth is 48.5% in [13]; 59.7% in assay [14]; -2.49% (active) in assay [15]; 59.9% in assay [16]; 14.3% in assay [17]; 8.35% (active) in assay [18]. Also, the growth was 73.2% in assay [19] and 16.6% in assay [20].

For `CC1(C)CCC[C@]23C(=O)O[C@](O)(C(=O)C4=C[C@@](C)(/C=C/CCCc5ccc6ccc7cccc8ccc5c6c78)CC[C@@]42O)[C@@H]13`, the growth in assay [1] is -60.6% (active); in [2] it was -69.5% (active); in assay [3], -98.6% (active); in assay [4], -66.1% (active); in assay [5] it was -74.5% (active); in assay [6], -83.9% (active). Moreover, the growth in [7] is -62.6% (active); in [8], -70.5% (active); in [9] it was -79.3% (active); in assay [10], -72.4% (active); in [11], -85.7% (active); in assay [12], 5.77% (active). In addition, the growth in assay [13] is -93.6% (active); in [14] it was -69.9% (active); in assay [15], -86.2% (active); in assay [16], -45.3% (active); in assay [17], -76.7% (active); in assay [18], -96.6% (active). The results for the growth in assay [19] and in assay [20] were -68.7% (active) and -62% (active), respectively.

Regarding `C=C(C)[C@@H]1CCC[C@]2(C(=O)OC)CC[C@]3(C)[C@@H](CC[C@@H]4[C@@]5(C)CCCNC(C)(C)[C@@H]5CC[C@]43C)[C@@H]12`, the growth in assay [1] is 96%; in [2], 84.4%; in assay [3], 79.6%; in assay [4] it was 85.5%; in assay [5] it was 94.4%; in [6], 70.7%. For the same molecule, the growth is 91.8% in [7]; 91.9% in [8]; 90.1% in assay [9]; 76.1% in assay [10]; 105% in [11]; 55.4% in [12]. Also, the growth was 79.6% in [13]; 85.5% in [14]; 90.9% in [15]; 93.4% in [16]; 104% in [17]; 98.7% in [18]. Besides, the growth was 98.9% in assay [19] and 97% in [20].

As to `O=c1c(Cc2ccc(F)cc2)cc(-c2ccccc2)nn1C/C(=N/O)c1ccccc1`, the growth in [1] was 49%; in assay [2], 57.1%; in [3], 70%; in assay [4] it was 62.7%; in assay [5], 37.4%; in assay [6], 42.6%. Further, the growth in assay [7] is 42.6%; in assay [8], 24.2%; in [9], 69.2%; in assay [11], 79.6%; in assay [12] it was 29.2%; in [13] it was 35.8%. Further, the growth was 43.1% in assay [14]; 28.5% in [15]; 52.6% in [16]; 31.9% in assay [17]; 81.9% in assay [18]; 53.8% in assay [19]. The growth in [20] was 37.5%.

Regarding `Cc1nc2cccc(NCc3ccc(C(=O)NO)cc3)c2c(=O)n1-c1ccccc1`, the growth in [1] was -16.8% (active); in assay [2], 67.2%; in assay [3], 66.8%; in [4], 43.9%; in assay [5], 29.3%; in assay [6] it was 15.3%. Also, the growth was -2.46% (active) in [7]; 34.1% in assay [8]; 54.5% in assay [9]; -37.9% (active) in [10]; 26.7% in assay [11]; 18.7% in assay [12]. In addition, the growth is 35.3% in [13]; 48.2% in assay [14]; 28.2% in assay [15]; 54% in [16]; 16% in [17]; 15.1% in assay [18]. For the same molecule, the growth is 53.4% in [19] and 32.8% in assay [20].

Turning to `O=C(Nc1cccc(Cn2c(=O)[nH]c3ccc(Oc4ncccn4)cc3c2=O)c1)c1cccc(Cl)c1`, the growth in assay [1] is 48.6%; in assay [2], 68.6%; in assay [3] it was 75.5%; in assay [4], 79.3%; in assay [5] it was 57.7%; in assay [6] it was 75.4%. In addition, the growth in assay [7] is 61.5%; in assay [8], 55.5%; in [9], 65.8%; in assay [10], 71.9%; in [11] it was 56.5%; in [12], 27.1%. Besides, the growth was 79.5% in assay [13]; 72.6% in [14]; 81.1% in assay [15]; 55.6% in assay [16]; 45.5% in assay [17]; 71.3% in [18]. Also, the growth in assay [19] was 44%; in assay [20], 70%.

With `O=C1/C(=C/c2ccc(Br)cc2)COc2ccc(O)cc21`, the growth in assay [1] was 101%; in [2] it was 95.5%; in assay [3] it was 95.6%; in assay [4] it was 99%; in assay [5] it was 102%; in [6], 99.9%. The growth was 15.8% in assay [7]; 91.1% in [8]; 76.4% in assay [9]; 101% in assay [11]; 9.11% (active) in assay [12]; 91.7% in assay [13]. For the same molecule, the growth in assay [14] is 85.9%; in [15], 95.9%; in assay [16], 89.8%; in [17] it was 100%; in assay [18] it was 92.5%; in assay [19], 103%. Further, the growth in [20] is 83.7%.
